The record followed here is the OligoGym collection.
Also: reference of the scale not given here.

The target in one assay is CASP8. Description: pooled miR-30 sensor sort-seq; sequence = guide strand. The following applies: shRNA.
For TTCATAGTCGTTGATTATCTTC, the sensor-assay potency score (higher = more potent) is -0.794.
Take TTGATTTGGGCACAGACTCTTT: the sensor-assay potency score (higher = more potent) was -0.862.
As for TATTAATAGATGATCGACCCTC, the sensor-assay potency score (higher = more potent) is -0.244.
The sequence TAATAGATGATCGACCCTCCGC displayed a sensor-assay potency score (higher = more potent) of -0.463.
On the same count and under the same terms, then TAGTTGATAGATAACAATCTGA, with -0.246; and TAACCTGCCTAACTCCACGTGC, with -0.566.
For TTTCTTGTCATCCTTGTTGCTT, the sensor-assay potency score (higher = more potent) is -0.189.
Turning to TAAACTTTGTCCAAAGTCTGTG, the sensor-assay potency score (higher = more potent) was -0.0888.

Another assay deals with CASQ1. The description is as above. The following applies: shRNA.
TAGTTCTTTGCATTGACATTGA: the sensor-assay potency score (higher = more potent) is -0.428.
Still for that read-out and setting: the value for TTGAGAGTCTCTAAGAACTCGA was -0.0687.
The same measure, in the same setting: then AACACATTCTTGTAGTTCTTTG, with -0.85; and TTCTTTGCCACCTTGCTGTCGA, with 0.0735.
The same measure, in the same setting: the value for TTGTCTTCTAGGACTTGGGCTG was -0.338.
Turning to TTCATGGTAGAGGAGTGCCAGC, the sensor-assay potency score (higher = more potent) is -1.44.
On to TAGCCAATGAGTTTGATCTCAT, for which the sensor-assay potency score (higher = more potent) is -0.312.
Sequence TAGGACATCAAGCAGAAACTCC displayed a sensor-assay potency score (higher = more potent) of -0.771.
As to TTGACAATCTCCTCTTCGCTAT, the sensor-assay potency score (higher = more potent) is -0.427.
The sequence TACAGGATTAGAGAGAGTGGGG returned a sensor-assay potency score (higher = more potent) of -0.52.
TTCACCTTCAATCAATTCCACA displayed a sensor-assay potency score (higher = more potent) of -1.32.
As for ATCCTTCTCAGAGTCTACCAGC, the sensor-assay potency score (higher = more potent) was -1.1.
ATGCTCTGAGTCTTTGCTCTTG had a sensor-assay potency score (higher = more potent) of -1.26.
Take TTGTAATGCTCTGAGTCTTTGC: the sensor-assay potency score (higher = more potent) is -1.04.
On to TTGATCACACGGTCCACACCAT, for which the sensor-assay potency score (higher = more potent) is -0.226.
TTCTCAGAGTCTACCAGCCCGA yielded a sensor-assay potency score (higher = more potent) of -1.38.
In turn, ATACTTCTTGAACACATTCTTG yielded a sensor-assay potency score (higher = more potent) of -1.25.
The sequence TCTCTAAGAACTCGAAACCATC had a sensor-assay potency score (higher = more potent) of -1.47.
As to TTGTGAGGCCTTGTCATCCTCG, the sensor-assay potency score (higher = more potent) is -0.34.
TACTTCTTGAACACATTCTTGT: the sensor-assay potency score (higher = more potent) worked out at 0.247.
As for TAATGCTCTGAGTCTTTGCTCT, the sensor-assay potency score (higher = more potent) is -0.39.
Regarding TTCTTGAACACATTCTTGTAGT, the sensor-assay potency score (higher = more potent) worked out at 0.249.
TACATTAACAAGTGATTGCTGA returned a sensor-assay potency score (higher = more potent) of 0.512.

For a further assay, the target named is CBL. The assay is described as above. The following applies: shRNA.
As for ATCTTGACAAGATAGTACGGAG, the sensor-assay potency score (higher = more potent) is -1.09.
For the sequence TTGCTTAGTTTTCTTCATCAAA, the sensor-assay potency score (higher = more potent) was -1.12.
Take TATCTTGACAAGATAGTACGGA: the sensor-assay potency score (higher = more potent) worked out at 0.0663.
Turning to TTTCACTTCGTCATACGTCAAA, the sensor-assay potency score (higher = more potent) is -0.674.
The same measure, in the same setting: then TACAGCTATCAATCTGCTGGTC, with -0.313; and TTGTTGTAGGATCACCATCCAG, with -1.34.
TGAGGGAACACATACTCGCTGC gave a sensor-assay potency score (higher = more potent) of -0.456.
TTATACATTGCTTCATACGTAC yielded a sensor-assay potency score (higher = more potent) of -0.141.
Consider TTATTGTGAGGGATTGTCTGGA, for which the sensor-assay potency score (higher = more potent) was 0.335.
